PrP UTR inh: suppresses PrP 5' UTR mRNA reporter expression; cell-based PrP 5' UTR mRNA reporter, plate reader; inhibition, % (no concentration beside the values); 340,000 compounds, 0.35% hits; in the data active = inhibition above about 52%; also: 0 = median of the neutral control wells
Yp Topo-I inh: blocks Yersinia pestis topoisomerase I activity; 360,000 compounds, 0.064% hits; activity, % at 10 µM; Y. pestis Topo-I cleavage product accumulation, plate reader; AID 504884; in the data active = activity above about 50%, passing the limit was not always enough
FBA Mtb inh: inhibitors of M. tuberculosis fructose-bisphosphate aldolase. P9WQA3. purified M. tuberculosis FBA, fluorescence read-out. inhibition, % at 1 µM. 360,000 compounds, 2.3% hits;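 also: 0% = vehicle and 100% = reference inhibitor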
Target sequence (P9WQA3 whole entry, looked up): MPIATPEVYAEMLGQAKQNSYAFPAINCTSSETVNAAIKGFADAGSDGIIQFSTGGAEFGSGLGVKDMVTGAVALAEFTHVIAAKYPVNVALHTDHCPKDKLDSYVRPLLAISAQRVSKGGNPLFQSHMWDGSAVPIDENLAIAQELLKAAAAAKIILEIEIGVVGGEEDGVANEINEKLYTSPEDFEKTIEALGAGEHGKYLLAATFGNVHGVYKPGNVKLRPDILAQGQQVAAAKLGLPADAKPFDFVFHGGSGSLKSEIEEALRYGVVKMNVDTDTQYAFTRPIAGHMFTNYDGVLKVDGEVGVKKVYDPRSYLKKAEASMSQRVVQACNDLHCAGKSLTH
GDH-TPI counter-1: counter-screen for M. tuberculosis FBA inhibitors: GDH-TPI coupled enzymes. inhibition, % at 4.8 µM. 360,000 compounds, 1.2% hits. GDH-TPI coupled enzyme counterscreen, NADH absorbance. AID 588335; in the data active = inhibition above about 30%;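 also: 0% = DMSO wells and 100% = wells lacking the enzyme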
PrPC TRFRET: inhibitors of human cell surface prion protein PrPC; TR-FRET read-out; inhibition, % at 13.8 µM; 370,000 compounds, 0.43% hits; AID 720596; in the data active = inhibition above about 24%; also: 0% = median of the test wells and 100% = reference compound wells
Mtb hypoxia inh: Mtb hypoxia fluorescent reporter inhibition; fluorescence inhibition, % (no concentration beside the values); 300,000 compounds, 0.1% hits; M. tuberculosis hypoxia-regulated fluorescent reporter, fluorescence; in the data active = fluorescence inhibition mostly above about 23%, no sharp cut-off; inactive = mostly below about 17%
Mtb FBA inh conf: Mtb FBA inhibition, confirmed; shares compounds with FBA Mtb inh; 5,600 compounds, 78% hits; purified M. tuberculosis FBA, fluorescence read-out; inhibition, % at 1 µM;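 also: 0% = vehicle wells and 100% = reference inhibitor wells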
GDH-TPI counter-2: inhibits GDH-TPI coupling enzymes, flagging Mtb FBA hits; shares compounds with FBA Mtb inh; GDH-TPI coupled enzyme counterscreen, fluorescence; inhibition, % at 1 µM; 5,600 compounds, 81% hits; AID 652141; in the data active = inhibition above about 10%
* = called active by the depositor. Rows were chosen to be rich in hits. Some 3.8% of all compounds tested hit in one or more screens of this group. Rule as the data show it, unless noted: active = inhibition above about 27%; inactive = the rest.

Results for O=C(C1=NN(c2ccccc2)C2C(=O)N(c3cccc(Cl)c3)C(=O)C12)c1ccccc1 (stereo unspecified) ?
PrP UTR inh: -13; Yp Topo-I inh: 2; FBA Mtb inh: -4; GDH-TPI counter-1: 5; PrPC TRFRET: -8; Mtb hypoxia inh: 5

How did COc1ccc(CNc2ncnc3c2[nH]c2cc(OC)c(OC)cc23)cc1 do in these assays?
PrP UTR inh: -27; Yp Topo-I inh: -24; FBA Mtb inh: 46*; GDH-TPI counter-1: -9; PrPC TRFRET: 8; Mtb hypoxia inh: 5; Mtb FBA inh conf: 106*; GDH-TPI counter-2: 92*

How did Cn1cc(CC(NC(=O)OC(C)(C)C)C(=O)NC(CO)Cc2ccccc2)c2ccccc21 (stereo unspecified) do in these assays?
Mtb hypoxia inh: 8

How did CCOC(=O)c1ccccc1NC1CC(=O)N(c2ccccc2C)C1=O (stereo unspecified) do in these assays?
PrP UTR inh: -13; Yp Topo-I inh: 7; FBA Mtb inh: 102*; GDH-TPI counter-1: 9; PrPC TRFRET: 0; Mtb FBA inh conf: 135*; GDH-TPI counter-2: 139*

Results for CSCCC(NC(=O)c1ccccc1)C(=O)O (stereo unspecified) ?
PrP UTR inh: -5; Yp Topo-I inh: -3; FBA Mtb inh: 42*; GDH-TPI counter-1: 6; PrPC TRFRET: -2; Mtb hypoxia inh: -10; GDH-TPI counter-2: active

How did CSc1nnc(-c2cccn(Cc3cccc(Cl)c3)c2=O)o1 do in these assays?
PrP UTR inh: -5; Yp Topo-I inh: 5; FBA Mtb inh: 87*; GDH-TPI counter-1: 1; PrPC TRFRET: -5; Mtb hypoxia inh: 13; Mtb FBA inh conf: active; GDH-TPI counter-2: active

Results for CCN(/C=N/c1sc2c(c1C#N)CC(C)(C)NC2(C)C)CC ?
PrP UTR inh: -12; Yp Topo-I inh: 3; FBA Mtb inh: 2; GDH-TPI counter-1: 30; PrPC TRFRET: -1

What do the screens show for `C[C@H](O)[C@@H]1C(=O)N2CCc3c([nH]c4ccccc34)[C@@H]2C[C@@H]1N(C)C(=O)Nc1ccccc1`?
Yp Topo-I inh: 5; FBA Mtb inh: 28*; GDH-TPI counter-1: -4; PrPC TRFRET: -7; Mtb FBA inh conf: 52*; GDH-TPI counter-2: 42*

Results for Cc1ccc(F)cc1CNC(=O)c1cc(COc2ccc3ncccc3c2)on1 ?
PrP UTR inh: -33; Yp Topo-I inh: 10; FBA Mtb inh: -1; GDH-TPI counter-1: -3; PrPC TRFRET: 14; Mtb hypoxia inh: 7

How did O=C(NN=Cc1cccnc1)c1sc2ccccc2c1Cl do in these assays?
Mtb hypoxia inh: -2

What do the screens show for `COc1ccc(OC)c(/C=N/NC(=O)c2[nH]nc3c2CCc2ccccc2-3)c1`?
PrP UTR inh: -10; Yp Topo-I inh: -4; FBA Mtb inh: 45*; GDH-TPI counter-1: 15; PrPC TRFRET: 8; Mtb FBA inh conf: active; GDH-TPI counter-2: active

What do the screens show for `Nc1ccc(C(=O)NN=Cc2cn(Cc3cccc(F)c3)c3ccccc23)cc1`?
Mtb hypoxia inh: -10

What do the screens show for `C[C@]1(C(=O)NCCN2CCOCC2)C=CC(Cc2ccccc2)N1C(=O)c1ccccc1` (stereo partly specified)?
Mtb hypoxia inh: 19

What do the screens show for `COc1ccc(OC)c(/C=N/NC(=O)CCc2n[nH]c(=O)[nH]c2=O)c1`?
PrP UTR inh: -5; Yp Topo-I inh: -9; FBA Mtb inh: 60*; GDH-TPI counter-1: 13; PrPC TRFRET: -5; Mtb FBA inh conf: 119*; GDH-TPI counter-2: 87*

How did COC(=O)/C(=C\C=C\c1ccccc1)NC(=O)c1ccccc1 do in these assays?
PrP UTR inh: -7; Yp Topo-I inh: 3; FBA Mtb inh: -2; GDH-TPI counter-1: 23; PrPC TRFRET: 1

What do the screens show for `O=C1NCC(Cc2ccc(O)cc2)N(CC2CCCCC2)C1=O` (stereo unspecified)?
Mtb hypoxia inh: 3

How did COc1ccc2cc(C(=O)C3CCCN(C(=O)C4=NN(C)C(=O)CC4)C3)ccc2c1 (stereo unspecified) do in these assays?
PrP UTR inh: -8; Yp Topo-I inh: 13; FBA Mtb inh: 63*; GDH-TPI counter-1: 11; PrPC TRFRET: -6; Mtb hypoxia inh: 9; Mtb FBA inh conf: 85*; GDH-TPI counter-2: 52*
